Hsp70 act: Hsp70 transcriptional activators, primary screen, cell-based, HeLa, Hsp70 promoter luciferase, luminescence, 10 µM; actives 0.04% (n = 200,000); HeLa Hsp70 promoter luciferase reporter; scaled: vehicle 0, proteasome-inhibitor control 100%; activation, % at 10 µM;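 active means activation above the mean across all tested compounds plus 3 SD, cutoff set per campaign, cut at about 5.5% in these data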;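 further: 100% = MG132 at 30 µM as the positive control and 0% = DMSO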
GalR3 antag: GalR3 antagonists in HEK293 cells, primary screen, cell-based, fluorescence readout. inhibition, % at 3 µM. HEK293 GalR3-CNG cAMP membrane potential fluorescence; galR3 body fused to GalR1 C-terminus. actives 0.44% (n = 360,000). Galanin receptor type 3 (Homo sapiens), O60755. AID 651719, 2012;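 active means inhibition above the screen-wide average plus 3 SD, cut at about 13% in these data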;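 further: forskolin and galanin both at EC90 stimulate the cells; cAMP rise reported by CNG channel membrane potential dye signal; 0% = forskolin plus galanin with DMSO and 100% = forskolin alone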
Target sequence (O60755 1-299 limits assumed): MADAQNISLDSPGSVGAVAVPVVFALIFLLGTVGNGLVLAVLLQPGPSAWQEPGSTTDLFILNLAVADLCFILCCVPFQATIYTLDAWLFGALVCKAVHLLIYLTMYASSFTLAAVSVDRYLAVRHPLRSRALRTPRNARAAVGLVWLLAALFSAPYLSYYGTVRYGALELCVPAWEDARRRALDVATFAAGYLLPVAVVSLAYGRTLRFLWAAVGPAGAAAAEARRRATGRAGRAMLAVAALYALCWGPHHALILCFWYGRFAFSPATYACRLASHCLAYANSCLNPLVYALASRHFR
GAA850 FXN act: FXN promoter activators, primary screen, cell-based, luciferase luminescence, HEK293 lucGAA850. HEK293 lucGAA850 FXN promoter luciferase reporter, 24 h; percent of 10 µM SAHA response. AID 540364, 2011. activation, % at 6 µM. actives 0.56% (n = 360,000);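 active means activation above the average of all compounds screened plus 3 SD, cutoff fixed separately per campaign, cut at about 7.5% in these data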;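 further: 0% = DMSO wells and 100% = 10 µM SAHA wells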
SMARCA2 act: SMARCA2 (BRM) function activators, primary screen, cell-based, luminescence, high throughput; activation, % at 9.1 µM; actives 1% (n = 370,000); MG213 cells, MMTV-luciferase reporter, dexamethasone, overnight; in the data active means activation above about 7.8%;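 further: 0% = vehicle wells and 100% = reference activator wells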
HIF act: HIF pathway transcriptional activators, primary screen, cell-based, U2OS HRE-luciferase, luminescence | U2OS HRE-luciferase reporter; normalized: DMSO 0%, desferrioxamine 100% | activation, % at 7.5 µM (by protocol) | actives 0.32% (n = 300,000) | AID 1910, 2009;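 active means mean activation of at least 10% of the iron chelator positive control signal, with at least half of replicates also reaching 10%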
SMARCA2 conf: SMARCA2 (BRM) function activators, confirmation, cell-based, luminescence, triplicate | shares compounds with SMARCA2 act | MG213 cells, MMTV-luciferase with dexamethasone, overnight; MG213 cells expressing E1A, Rb sequestered; DMSO wells 0%, reference activator 100% | activation, % at 9.1 µM | actives 30% (n = 3,500);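 active means activation above its plate's cutoff, the mean activation of tested wells plus 3 SD, cut at about 7.9% in these data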
VP16 Luc act: GAL4-VP16 luciferase reporter activation, counter-screen for SMARCA2 (BRM) activator project, cell-based, pG5luc, luminescence, high throughput | actives 41% (n = 3,500) | shares compounds with SMARCA2 act | HEK293 GAL4-VP16 pG5luc reporter; scaled: DMSO wells 0%, SAHA wells 100% | activation, % at 9.1 µM;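 active means activation above the solvent-only control well mean plus 3 SD, averaged across control plates, cut at about 5.2% in these data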
An asterisk follows results filed as active. The list is not random: actives were taken first. Their share in the collection is about 2.2%.

Screening Cc1nc2ccc(NC(=O)c3ccc(F)cc3F)cc2c(=O)[nH]1 returned SMARCA2 act 1.
`CC(C)NC(=O)C1c2ccccc2Oc2ccccc21` gave GalR3 antag -5, GAA850 FXN act 0, SMARCA2 act -2 and HIF act -1.
Screening CC(C)c1cc(C(=O)Nc2sc3c(c2C#N)CCC3)no1 returned Hsp70 act 0, GAA850 FXN act -4 and HIF act 0.
Cc1occc1C(=O)NNC(=O)c1ccccc1C(=O)O was read as Hsp70 act 0, GalR3 antag -5, GAA850 FXN act 6, SMARCA2 act 12*, HIF act 6, SMARCA2 conf 5 and VP16 Luc act 5.
`O=C(COC(=O)c1ccc2ccccc2n1)Nc1cccc(S(=O)(=O)NC2=NCCCCC2)c1` gave Hsp70 act 0, GalR3 antag 0, GAA850 FXN act 2, SMARCA2 act -3 and HIF act 0.
`Cc1cc(F)ccc1N1CCC(N2CCN(CCC(C)C)C(CCO)C2)CC1` (stereo not given) gave Hsp70 act 0, GalR3 antag -3, GAA850 FXN act -2, SMARCA2 act -4 and HIF act -1.
O=C(NCCCCC(NC(=O)c1ccccc1)C(=O)O)OCc1ccccc1 (stereo not given) was read as GalR3 antag -7 and SMARCA2 act 0.
For Cc1nc(-c2ccccc2)sc1-c1ccn[nH]1 the results were Hsp70 act 0, GalR3 antag -9, GAA850 FXN act 5, SMARCA2 act 12*, HIF act 1, SMARCA2 conf 14* and VP16 Luc act 13*.
O=C(O)c1cccc(N/N=C/c2ccc(F)c(F)c2)c1 was read as Hsp70 act 0, GalR3 antag 6, GAA850 FXN act 4, SMARCA2 act 7 and HIF act 2.
Oc1ccccc1CNc1cnc2ccccc2c1 was read as Hsp70 act 0, GalR3 antag -12, GAA850 FXN act 3, SMARCA2 act 11*, HIF act 2, SMARCA2 conf 9.5* and VP16 Luc act 8.8*.
For O=S(=O)(c1ccc(C(F)(F)F)cc1)N1CCCc2nc(-c3ccc(Br)cc3)ccc21 the results were GalR3 antag 0, SMARCA2 act 15*, SMARCA2 conf -3 and VP16 Luc act 5.
Screening Cc1ccccc1NC(=O)N(C)[C@H]1C[C@H]2c3[nH]c4c(-c5ccccc5)cccc4c3CCN2C[C@H]1[C@H](C)O returned SMARCA2 act 0.
O=C(COC(=O)c1cc(Br)c(Br)s1)NCCC1=CCCCC1 was read as Hsp70 act 0, GalR3 antag -6, GAA850 FXN act 0, SMARCA2 act 9.3*, HIF act -1, SMARCA2 conf -3 and VP16 Luc act 2.
Screening COc1cc(C=NN2CCN(C(c3ccccc3)c3ccccc3)CC2)cc(OC)c1OC(C)=O returned SMARCA2 act -5.
CN(CCOC(=O)c1cc2ccccc2o1)C1CN(Cc2cn(Cc3cccc(F)c3)nn2)S(=O)(=O)C1 (stereo not given) was read as SMARCA2 act 1.
CCCCCCCCN1C(=O)N2Cc3ccc(C)cc3C2CS1(=O)=O (stereo not given) was read as SMARCA2 act -6.
For O=C(NC1CCCCCCC1)c1ccc(F)cc1 the results were GalR3 antag -11, GAA850 FXN act 5, SMARCA2 act 12*, HIF act 4, SMARCA2 conf 12* and VP16 Luc act 7.5*.
Screening O=C(Nc1ccc(-c2nc3cc(Cl)ccc3o2)cc1)C1CCCO1 (stereo not given) returned Hsp70 act 0, GalR3 antag -5, GAA850 FXN act 3, SMARCA2 act 8.2*, HIF act 0, SMARCA2 conf 4 and VP16 Luc act 10*.
`CCOC(=O)/C(C#N)=C/c1c(N2CCN(c3ccccc3)CC2)nc2ccccn2c1=O` gave GalR3 antag -13, GAA850 FXN act 2, SMARCA2 act 9.9*, HIF act -12, SMARCA2 conf 7 and VP16 Luc act 4.
`CCC(=O)Nc1ccc2c(c1)C(=O)N(C)[C@@H]1CC[C@@H](CC(=O)NCc3ccc(OC)cc3)O[C@H]1CO2` gave SMARCA2 act -3.
COc1cc(C(=O)N2CC(=O)Nc3ccccc32)cc(OC)c1OC was read as GalR3 antag -5, GAA850 FXN act -6, SMARCA2 act 9.2*, SMARCA2 conf 0 and VP16 Luc act 0.
Screening O=C(COn1nnc2ccccc21)NCC1CCCCC1 returned Hsp70 act 0, GalR3 antag -4, GAA850 FXN act 4, SMARCA2 act 8.8*, HIF act 2, SMARCA2 conf 6 and VP16 Luc act 4.
CN1CCCCC(NC(=O)C23CC4CC(CC(C4)C2)C3)C1=O (stereo not given) was read as GalR3 antag 0 and SMARCA2 act -3.
CCOC(=O)C(=O)Nc1ccccc1C(=O)Nc1ccc(OC)cc1 was read as Hsp70 act 0, GalR3 antag -7, GAA850 FXN act 3, SMARCA2 act 9.1*, HIF act 0, SMARCA2 conf 0 and VP16 Luc act 1.
For Cc1ccc(-c2c(C(=O)NC3CCCC3)oc(=O)c3ccccc23)cc1 the results were SMARCA2 act -4.
For CCC(=O)Oc1ccc2oc(=O)cc(C)c2c1 the results were Hsp70 act 0, GalR3 antag -9, GAA850 FXN act -1, SMARCA2 act 13*, HIF act 0, SMARCA2 conf -1 and VP16 Luc act 0.
For C=C1C(=O)[C@]23C[C@H]1CC[C@H]2[C@]1(C)[C@@H](O)CC[C@@](C)(C(=O)O)[C@H]1C[C@@H]3O the results were GalR3 antag -6, SMARCA2 act 21*, SMARCA2 conf 37* and VP16 Luc act 2.
`COc1ccc(S(=O)(=O)Cc2ccc(C(=O)N3CCCC3)o2)cc1` gave Hsp70 act 0, GalR3 antag 0, GAA850 FXN act -2 and SMARCA2 act -1.

High-throughput results as filed in PubChem BioAssay.
